From article PMC6925144, “A prospective compound screening contest identified broader inhibitors for Sirtuin 1” (Scientific Reports, 2019)
Whole data set: some 3,200 compounds, median “TSA(without NAD+) / Primary screening (TSA) / delta Tm (K)” near -0.07, cut for the highest 2% near 0.37. The list comes from a sample in which the highest values are over-represented; it also holds similar structures and randomly drawn compounds.

What follows are molecules tested against NAD-dependent deacetylase Sirtuin 1 (human, UniProt Q96EB6) (assay: primary screen, delta tm). Conditions: 10 µM.
Design: single well (n = 1)
How it was run: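 Thermal shift of Sirtuin 1 measured without NAD+, compound at 10 µM (n = 1); value is ΔTm, with hits defined as ΔTm > 0.45 K or < −1.5 K. Hits retested at 5, 10, 20 µM (n = 4) and counterscreened on bovine carbonic anhydrase and ABL1 SH2 domain.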

NAD-dependent deacetylase Sirtuin 1, sequence (Q96EB6 2-747 limits assumed): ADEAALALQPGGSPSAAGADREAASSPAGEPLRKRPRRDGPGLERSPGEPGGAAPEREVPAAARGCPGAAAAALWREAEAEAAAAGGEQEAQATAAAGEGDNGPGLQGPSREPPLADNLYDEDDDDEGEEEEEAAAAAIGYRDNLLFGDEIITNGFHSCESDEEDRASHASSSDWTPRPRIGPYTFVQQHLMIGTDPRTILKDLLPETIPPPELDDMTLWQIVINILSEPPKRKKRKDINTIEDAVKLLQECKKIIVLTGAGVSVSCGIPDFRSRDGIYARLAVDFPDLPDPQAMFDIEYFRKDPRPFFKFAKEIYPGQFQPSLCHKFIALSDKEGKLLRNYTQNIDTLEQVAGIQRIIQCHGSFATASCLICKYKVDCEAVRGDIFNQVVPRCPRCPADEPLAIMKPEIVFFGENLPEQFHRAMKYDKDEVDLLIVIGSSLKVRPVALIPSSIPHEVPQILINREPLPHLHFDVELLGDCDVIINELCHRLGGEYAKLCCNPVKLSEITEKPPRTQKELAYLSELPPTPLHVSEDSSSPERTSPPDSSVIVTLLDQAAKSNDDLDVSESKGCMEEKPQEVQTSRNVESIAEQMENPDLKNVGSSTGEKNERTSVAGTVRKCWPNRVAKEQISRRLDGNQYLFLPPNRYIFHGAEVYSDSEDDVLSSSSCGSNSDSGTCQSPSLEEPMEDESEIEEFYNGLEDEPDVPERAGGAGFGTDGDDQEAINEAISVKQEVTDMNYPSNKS

Compound	TSA(without NAD+) / Primary screening (TSA) / delta Tm (K)
O=C(CCSc1ncccn1)Nc1c(Cl)cccc1Cl	-0.04
CN(CC(=O)Nc1cccc2ccccc12)C(=O)C1=COCCO1	-0.23
Cc1ccc(N(C)S(=O)(=O)c2cccc(C(=O)N(C)Cc3ccccc3Cl)c2)cc1	-0.24
CN(C)c1ccnc(N2CCCC(N3CCNC3=O)C2)n1 (centres unmarked)	-0.18
Cc1ccccc1N1C(=O)c2ccc(C(=O)OCC(N)=O)cc2C1=O	-0.08
Cc1ccc2c(c1)c(=O)n(C)c1nnc(CN3CCc4ccccc4C3)n21	-0.32
O=c1cc(CSc2nnc(Nc3ccccc3)s2)c2ccc(O)cc2o1	0.38
CC(C)OC(=O)CC(Nc1ccc2nnnn2n1)c1ccccc1 (centres unmarked)	-0.07
COc1ccc(Br)cc1/C=C1/COc2ccccc2C1=O	-0.03
NC(=O)c1cc(NC(=O)CN2CC=C(c3ccc(O)cc3)CC2)cc(C(N)=O)c1	0.15
Cc1ccc2c(CC(=O)Nc3ccccc3Cc3ccccc3)coc2c1	0.07
Cc1sc2nc(CN3CCCC3)nc(N3CCC(C(N)=O)CC3)c2c1C	-0.12
CC(C)(CNc1ncnc2ccsc12)C(N)=O	-0.02
O=C1/C(=C\c2ccc(Br)cc2)CC/C1=C/c1ccccc1OC(F)F	-0.08
COc1ccc(N(C)S(=O)(=O)c2cccc(C(=O)Nc3cccc(C#N)c3)c2)cc1	0.22
NC(=O)c1cc2c(ccc3ccccc32)o/c1=N\c1ccc(Br)cc1	-0.32
O=C(Cn1[nH]c(=O)c2ccccc2c1=O)Nc1ccc(N2CCN(Cc3ccccc3)CC2)cc1	0.02
NC(=O)c1c(NC(=O)C2CCN(c3ncc(C(F)(F)F)cc3Cl)CC2)sc2c1CCC2	0.39
O=C(CSc1nnnn1-c1ccc(O)cc1)N1N=C(c2ccc3ccccc3c2)CC1c1ccccc1 (centres unmarked)	0.49
NCCOCC(=O)O	-0.23
COc1ccc(N2C(=O)/C(=C/NNC(=O)C34CC5CC(CC(C5)C3)C4)c3ccccc3C2=O)cc1	0.43

Compound	TSA(without NAD+) / Primary screening (TSA) / delta Tm (K)
O=C1/C(=C/c2cccc(Br)c2)Oc2cc(O)ccc21	0.19
CCCNC(=O)Nc1ccc(OC)cc1	-0.12
Cc1nc(-c2ccc(CCNC(=O)c3ccc(NC(N)=O)cc3)s2)cs1	0.23
CC1Cc2ccccc2N1c1ncnc2ccsc12 (centres unmarked)	0.07
COCCNc1nnc(SCc2cc(=O)oc3c(C)c(O)ccc23)s1	-0.74
COc1ccc(NC(=O)C2=COCCO2)cc1Cc1ccccc1	0.45
Cc1ccc(Nc2nnc(SCC(=O)Nc3cc(C)c(C)cc3[N+](=O)[O-])s2)cc1	-0.03
CC1CCC(NN)CC1 (centres unmarked)	-0.08
COc1ccc(CN2C(=O)/C(=C/NNC(=O)CC34CC5CC(CC(C5)C3)C4)c3ccccc3C2=O)cc1	0.09
Cc1nc2c(C(N)=O)ncn2c(C)c1CCC(=O)Nc1ccc(F)c(C(N)=O)c1	0.02
NC(=O)COC(=O)c1ccc(OCC(=O)Nc2cccc(C(F)(F)F)c2)cc1	-0.02
Cc1ccc(N(C)S(=O)(=O)c2cccc(C(=O)Nc3ccccc3Cl)c2)cc1	0.07
CN(c1cccc(Cl)c1)S(=O)(=O)c1cccc(C(=O)Nc2cc(C(N)=O)cc(C(N)=O)c2)c1	0.15
Cc1ccc(C(C)(C)C)cc1S(=O)(=O)Nc1cccc(C(=O)NNC(=O)c2cccc(S(=O)(=O)Nc3cccc(C(F)(F)F)c3)c2)c1	1.22
Cc1ccc(C23CC4CC(CC(C(=O)OCC(N)=O)(C4)C2)C3)cc1C	-0.22
Cc1sc2ncnc(N3CCC(C(=O)Nc4sc5c(c4C(N)=O)CCCC5)CC3)c2c1C	0.16
O=C(C1=C(O)C(=O)N(CCCN2CCOCC2)C1c1ccco1)c1cc2ccccc2o1 (centres unmarked)	0.02
Cc1nc2ccccc2nc1SCc1cc(=O)n2ccsc2n1	0.02
Cc1nc(N2CCC(C(N)=O)CC2)c2c3c(sc2n1)CCC3	0.07
CN(c1ccccc1)S(=O)(=O)c1cccc(NC(=O)CNc2cccc3ccccc23)c1	0.17
COc1ccc(N(C)S(=O)(=O)c2cccc(C(=O)Nc3ccc4c(C)cc(=O)oc4c3)c2)cc1	-0.13

Compound	TSA(without NAD+) / Primary screening (TSA) / delta Tm (K)
Cc1cc2ccccc2n1CC(=O)NCC(Cc1ccccc1)N(C)C (centres unmarked)	-0.12
CCS(=O)(=O)N1CCN(c2ccc(C(N)=O)cc2)CC1	-0.15
Cc1ccc(-c2nn(-c3ccccc3)cc2C(=O)Nc2cccc(S(=O)(=O)N3CCOCC3)c2)cc1	0.07
Oc1cccc2c1Cc1c-2nc2ccc(Cl)cc2c1-c1ccccc1Cl	0.38
CCOc1ccc(/C=C(/C#N)C(=O)c2c[nH]c3cc(F)ccc23)cc1	0.06
COc1ccc(N(C)S(=O)(=O)c2cccc(C(=O)Nc3ncc(C(N)=O)s3)c2)cc1	0.06
CC(=O)Nc1ccc(CNCc2ccccc2CN2CCCC2)cc1	-0.12
CC(Nc1cccc(C(N)=O)c1)C1CN(Cc2ccccc2)CCO1 (centres unmarked)	-0.18
CC(C#N)(NC(=O)CNc1cccnc1-c1ccccc1)C1CC1 (centres unmarked)	0.08
O=C(Nc1cccc(S(=O)(=O)N2CCOCC2)c1)C(c1ccccc1)c1ccccc1	0.09
Cc1ncc(CN2CCC(Nc3ccc4nnnn4n3)C(C)C2)s1 (centres unmarked)	0.12
COc1ccc(NC(=O)c2ccccc2NC(=O)COC(=O)C23CC4CC(CC(O)(C4)C2)C3)cc1	0.19
CCCCc1ccc(NC(=O)c2cccc(S(=O)(=O)N(C)c3cccc(Cl)c3)c2)cc1	0.58
CSc1cccc(NC(=O)c2cccc(S(=O)(=O)N(C)c3ccc(C)cc3)c2)c1	0.35
CCn1c2ccccc2c2cc(NC(=O)C(C)OC(=O)c3cccc(S(=O)(=O)Nc4ccc(Cl)cc4)c3)ccc21 (centres unmarked)	0.56
Cc1ccc(N(C)S(=O)(=O)c2cccc(C(N)=O)c2)cc1	-0.11
CCC(N)COC (centres unmarked)	-0.18
O=C(CCc1c[nH]c2ccccc12)Nc1cccc(S(=O)(=O)NCc2ccco2)c1	-0.01
CCC(NC(=O)c1ccc(C(N)=O)cc1)C(c1ccc(C)cc1)n1cncn1 (centres unmarked)	-0.21
N#C/C(=C\c1[nH]c2ccccc2c1Cl)C(N)=O	-0.13
Cc1oc2cc(OC(C)C(=O)NCc3ccco3)ccc2c(=O)c1-c1c(F)cccc1Cl (centres unmarked)	-0.11

Compound	TSA(without NAD+) / Primary screening (TSA) / delta Tm (K)
Cc1nc2cc(C(=O)Nc3ccc(NC(=O)N4CCCCCC4)cc3)ccc2n1C	-0.04
O=C(NN/C=C1/C(=O)N(c2cccc(C(F)(F)F)c2)C(=O)c2ccccc21)c1cccc(S(=O)(=O)Nc2ccccc2Cl)c1	1.45
CC1(C)CC1N (centres unmarked)	-0.22
O=C1/C(=C\c2cc(Br)cc(Br)c2O)CC/C1=C\c1cc(Br)cc(Br)c1O	0.55
O=C(Nc1cccc(Cn2[nH]c(=O)ccc2=O)c1)c1cccc(Oc2ccccc2)c1	-0.13
CN(c1ccccc1)S(=O)(=O)c1cccc(NC(=O)CCCc2c[nH]c3ccccc23)c1	0.52
O=C1NC(=S)N/C1=C\c1cc(Br)ccc1O	-0.23
Cc1noc(CN2CCN(c3ncnc4c3oc3ccccc34)CC2)n1	-0.33
NC(=O)C1CCN(c2nc(-c3cccnc3)nc3sc4c(c23)CCCC4)CC1	0.33
COc1ccc(N(C)S(=O)(=O)c2cccc(C(=O)Nc3ccc(Br)cc3F)c2)cc1	0.07
COc1ccc(N(C)S(=O)(=O)c2cccc(C(=O)Nc3cccc(Br)c3)c2)cc1	0.38
NC(=O)C1CCN(C(=O)c2ccc3[nH]c4c(c3c2)CCCC4)CC1	0.17
Cc1ccc(N(C)S(=O)(=O)c2cccc(C(=O)Nc3ccc(C(N)=O)cc3)c2)cc1	0.46
O=C(COc1ccccc1C(=O)Nc1ccc(S(=O)(=O)Nc2nccs2)cc1)Nc1cccc(C(F)(F)F)c1	0.98
Cc1ccc(N(C)S(=O)(=O)c2cccc(C(=O)Nc3ccccc3C(F)(F)F)c2)cc1	-0.13
COc1cc(C(C)=O)ccc1COc1ccc(C(=O)OC(C)C(=O)NC23CC4CC(CC(C4)C2)C3)cc1OC (centres unmarked)	0.05
N#Cc1ccccc1Sc1ccccc1C(=O)Nc1ccc(-c2cn3cccnc3n2)cc1	-0.14
CN(C(=O)Cc1ccc(NC(=O)NCc2ccc(-n3cncn3)nc2)cc1)c1ccccc1	0.08
CC(OC(=O)c1cccc(S(=O)(=O)Nc2ccc(F)cc2)c1)c1nc2ccccc2c(=O)[nH]1 (centres unmarked)	0.02
O=C(CC12CC3CC(CC(C3)C1)C2)NN/C=C1/C(=O)N(Cc2ccccc2)C(=O)c2ccccc21	0.32
